Nrf2 activator – qHTS of Nrf2 Activators; AREc32 ARE-luciferase reporter (MCF7-derived line), luminescence, 24 h; Potency, µM (doses to about 46.1 µM), most hits filed as activators; hit rate 0.31% among 410,000; further: nearly all actives have a fitted effect of over 65% in size
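Quantitative high-throughput format: AREc32 reporter cells, 1000 per well, received compound by pin transfer and were incubated 24 hr at 37 deg C, 5% CO2, before Steady-Glo luminescence detection.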
ClpP mod – qHTS Assay for Activators of ClpP | ATP-dependent Clp protease proteolytic subunit (Bacillus subtilis (strain 168)), P80244 | purified B. subtilis ClpP, FRET peptide cleavage, 20 min | Potency, µM (doses to about 57.5 µM) | hit rate 1.9% among 340,000; active means well fitted falling curve with a large enough effect; inconclusive means small, poorly fitted or top-dose-only effect; inactive means no such curve, though single readings can be large or run the other way; further: the source files actives as falling curves though it sought activators and does not explain the sign; nearly all actives have a fitted effect of over 65% in size
Target sequence (P80244 whole entry, looked up): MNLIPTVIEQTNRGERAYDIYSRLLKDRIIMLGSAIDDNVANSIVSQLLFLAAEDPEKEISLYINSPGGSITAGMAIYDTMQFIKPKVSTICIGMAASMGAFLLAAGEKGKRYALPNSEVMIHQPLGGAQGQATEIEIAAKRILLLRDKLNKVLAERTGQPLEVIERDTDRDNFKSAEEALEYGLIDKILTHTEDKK
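Buffer: 100 mM Tris/HCl pH8, 100 mM KCl, 0.05% low protease BSA, 2.5% glycerol, 0.01% Tween-20. ClpP 10 microg/mL final; 20 min RT; delta FRET normalized to ADEP and DMSO controls.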
A549 viability – Nrf2 qHTS screen for inhibitors: counterscreen for cytotoxicity; A549 ARE-Fluc cells, CellTiter-Fluor viability, 18-24 h; Potency, µM (top dose mostly 46 µM), most hits filed as inhibitors; hit rate 0.16% among 390,000
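A549 ARE-Fluc cells in 5% FBS OPTI-MEM, 5000 cells/well, rested 2 h then exposed to compounds in concentration-response for 18-24 h at 37 °C. Viability by CellTiter-Fluor fluorescence (Ex 405/Em 525) after 30 min; luciferase luminescence (BugLite, 15 min, RT) read afterwards.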
TCR act – Activators of T cell receptors: qHTS campaign; primary human leukocytes, anti-CD3, IL-2 HTRF, 48 h; Potency, µM (series often up to 9.22 µM), usual class: activators; 330,000 tested, under 10 active
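Activity was scored as IL-2 release from primary human leukocytes given only a TCR signal (a-CD3 beads) plus compound for 48 hr. Detection used a two-antibody HTRF format read at 665nm.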
Nrf2 inh – Nrf2 qHTS screen for inhibitors; Potency, µM (series often up to 46 µM), hits mostly inhibitors; A549 ARE-Fluc reporter, luciferase luminescence, 18-24 h; hit rate 2.1% among 360,000; further: nearly all actives have a fitted effect of over 60% in size
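A549 ARE_Fluc cells, 5000/well, 5% FBS OPTI-MEM; compounds in dose-response, 18-24 h at 37 °C/5% CO2; CellTiter-Fluor viability read (Ex 405/Em 525), then BugLite luciferase luminescence = Nrf2 activity.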
miR-21 reporter – qHTS Assay for Modulators of miRNAs and/orActivators of miR-21; AID 2288, 2010; 340,000 tested, under 10 active; Potency, µM (top dose mostly 38.3 µM), most hits filed as activators; HeLa miR-21 FLuc reporter, luciferase, 48 h;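 further: miR-21 action dims this reporter so a rising signal means less miR-21 action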
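HeLa cells endogenously expressing miR-21, stably carrying CMV-driven firefly luciferase with a downstream miR-21 binding site, 2000 cells/well. Titrations up to approximately 40 uM, 48 hours; luciferase luminescence read.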
Large screens that a line does not name were inactive. An excerpt weighted towards active compounds, which were near 3.7% of everything screened. Unless noted, the call rests on the fitted dose curve; in most records, active means well fitted curve in the direction sought with a large enough effect; inconclusive means small, poorly fitted or top-dose-only effect, or another doubt; inactive means no such curve, though single readings can be large; an effect the other way counts as inactive or inconclusive.

COc1ccc(NS(=O)(=O)c2cc(NC(=O)C3CC3)ccc2N2CCCCC2)cc1	Nrf2 inh 16µM (no result: ClpP mod)
Oc1ccc(-c2nccc(-c3cccs3)n2)cc1	Nrf2 activator 10µM, Nrf2 inh inconclusive
CCOc1ccc(NC(=O)[C@@H](c2ccccc2)N2Cc3ccccc3C2=O)cc1	none (no result: TCR act)
CCOc1ccc2nc(N3CCC(C(=O)N4CCN(c5ccccn5)CC4)CC3)sc2c1	ClpP mod inconclusive, Nrf2 inh 16µM
COc1ncnc(-c2ccccc2)c1-c1ccccc1	none (no result: miR-21 reporter)
CCOc1ccc(NC(=O)c2ccc3c(c2)S(=O)(=O)N=C2CCCCCN23)cc1	none (no result: A549 viability, TCR act, Nrf2 inh, miR-21 reporter)
COc1cccc(-c2cc3c(-n4cccc4)ncnc3o2)c1	Nrf2 activator inconclusive, ClpP mod 14.1µM
C/C(=N\NC(=O)CN1CCN(c2ccc(F)cc2)CC1)c1ccco1	none (no result: miR-21 reporter)
O=c1c(-c2ccc(O)cc2)coc2cc(O)ccc12	none (no result: miR-21 reporter)
COC(=O)c1cccc(NC(=O)c2ccc(S(=O)(=O)N(C)c3ccccc3OC)cc2)c1	none (no result: A549 viability, TCR act, Nrf2 inh, miR-21 reporter)
Cc1ccc2[nH]c3c(=O)n(CCCN4CCOCC4)cnc3c2c1	ClpP mod 14µM
Cc1ccc(C(=O)N/C(=C\c2ccco2)C(=O)N2CCOCC2)cc1C	none
COC(=O)c1cc(NC(=O)c2cccc(C(F)(F)F)c2)c(=O)oc1C/C=N/OCc1cccc(Cl)c1Cl	Nrf2 activator 12.6µM
Cc1ncsc1C(=O)N1N=C2/C(=C/c3ccccc3)CCCC2C1c1ccccc1 (stereo unspecified)	ClpP mod 35µM
CC1CCC(C(=O)NC(C(=O)OCC(=O)c2ccccc2)C(C)C)CC1 (stereo unspecified)	Nrf2 inh 16.4µM (no result: TCR act)
CCOc1ccc(NC(=O)CSc2nc3c(c(=O)[nH]2)CCCC3)cc1	none (no result: TCR act)
CCCCCCCCn1c2c(c(=N)c3ccccc31)CCC2	A549 viability inconclusive, Nrf2 inh 2.91µM (no result: ClpP mod)
O=C(Nc1ccccc1O)c1ccc(Cl)cc1	Nrf2 activator 12.6µM, Nrf2 inh inconclusive
CCOc1ccc(N2CC(C(=O)Nc3cc(S(=O)(=O)N4CCCCC4)ccc3C)CC2=O)cc1 (stereo unspecified)	none (no result: miR-21 reporter)
COc1ccc(OC)c(/C=C/C(=O)OCC(=O)Nc2cccc(Oc3ccccc3)c2)c1	ClpP mod 35µM
CCOC(=O)C1=CNS(=O)(=O)NC1c1cccc(O)c1 (stereo unspecified)	none (no result: miR-21 reporter)
O=C(NCc1ccc(C(F)(F)F)cc1)c1ccc(-c2ccc(F)c(F)c2)c2ccoc12	ClpP mod 28µM (no result: A549 viability, TCR act, Nrf2 inh, miR-21 reporter)
CCCCNC(=O)CSc1nc2n[nH]c(C)c2c(=N)n1-c1cccc(C)c1	none (no result: TCR act, Nrf2 inh)
COC(=O)c1cc(NC(=O)c2cccc(C(F)(F)F)c2)c(=O)oc1C	Nrf2 inh inconclusive (no result: ClpP mod)
CCOc1cccc(-c2c(C(=O)N/N=C/c3sccc3C)nnn2-c2nonc2N)c1	Nrf2 inh 16µM
Fc1ccc(Nc2nc(N/N=C/c3ccco3)nc(N3CCCCC3)n2)cc1	Nrf2 inh 18µM
CCN(CC)S(=O)(=O)c1ccc(Cl)c(NC(=S)NC(=O)C2CCCC2)c1	Nrf2 inh 8.2µM (no result: miR-21 reporter)
O=C(NCC1CCCO1)c1ccc(COc2ccc(Br)cc2)cc1 (stereo unspecified)	Nrf2 inh 16.4µM
Cc1cccc(OC2=NS(=O)(=O)c3ccccc32)c1	none (no result: Nrf2 activator, ClpP mod, TCR act, miR-21 reporter)
COc1ccc2nc(NC(=O)C3CCN(S(=O)(=O)c4cccc5nsnc45)CC3)sc2c1	Nrf2 inh 16.4µM, miR-21 reporter inconclusive
COc1ccc(S(=O)(=O)c2c(SC)nn(CC(=O)Nc3ccc(C)c(Cl)c3)c2N)cc1	A549 viability inconclusive, Nrf2 inh 23µM, miR-21 reporter inconclusive (no result: TCR act)
COc1ccccc1N(C)S(=O)(=O)c1ccc(C(=O)Nc2cccc(Br)c2)cc1	Nrf2 inh 16µM (no result: ClpP mod, miR-21 reporter)
OCCC#Cc1c(-c2ccsc2)sc2ccccc12	Nrf2 activator 2.51µM, ClpP mod inconclusive
CCN(CC)CCNC(=O)c1ccc(NC(=O)COc2ccc3c(c2)CCC3)cc1	none (no result: miR-21 reporter)
CCOc1ccc(-c2nc(C#N)c(NCC3CCCO3)o2)cc1 (stereo unspecified)	none
CN(c1ccc(C(=O)Nc2cccc(O)c2)cc1)S(=O)(=O)c1ccccc1	none
COc1ccc(CCNC(=O)c2cccn2C)cc1	Nrf2 inh inconclusive
COc1ccccc1NS(=O)(=O)c1ccc(Cl)c(NC(=S)NC(=O)C2CCCC2)c1	Nrf2 inh inconclusive
Cc1nc(N2CCN(Cc3ccc4c(c3)OCO4)CC2)nc2c1C(=O)CC(c1ccco1)C2 (stereo unspecified)	Nrf2 inh 12µM
Cc1ccc(-c2cc(C(F)(F)F)n3nc(-c4ccc(Cl)cc4)cc3n2)cc1	none (no result: TCR act)
CCOC(=O)C1CCN(S(=O)(=O)c2ccc(N3CCCCS3(=O)=O)cc2)CC1	none (no result: TCR act, Nrf2 inh)
CCn1c(-c2ccc(-c3ccccc3)cc2)c[nH]c1=S	ClpP mod inconclusive, Nrf2 inh inconclusive
Cc1ccc(NC(=O)Cn2cc(C(=O)C3CCCCC3)c3ccccc32)cc1	Nrf2 inh inconclusive (no result: TCR act)
Oc1ccc(NC(=S)Nc2ccc(F)cc2)cc1	none (no result: TCR act)
O=C(COC(=O)[C@H](Cc1ccccc1)NC(=O)c1ccco1)Nc1ccccc1	none (no result: TCR act, miR-21 reporter)
CN(Cc1ccccc1)C(=O)C1CCC(CNS(=O)(=O)c2cccc3cccnc23)CC1 (stereo unspecified)	Nrf2 inh 16µM
CCOC(=O)C1CCN(C(=O)c2ccc(OCC(=O)Nc3cccc(C(F)(F)F)c3)c(OC)c2)CC1	Nrf2 inh 15µM (no result: ClpP mod, miR-21 reporter)
CC(=O)Nc1ccc(N2CCOCC2)c(S(=O)(=O)Nc2ccccc2Cl)c1	none (no result: A549 viability, TCR act, Nrf2 inh, miR-21 reporter)
Cc1cccnc1NCC(O)COc1ccccc1 (stereo unspecified)	ClpP mod 28.2µM
CC1C(c2ccccc2)OCCN1C(=S)Nc1ccc(S(=O)(=O)N2CCCCC2)cc1 (stereo unspecified)	none (no result: A549 viability, TCR act, Nrf2 inh, miR-21 reporter)
NC(=O)CC(NC(=O)Cc1ccc(Br)cc1)c1ccc(NC2CCCCCC2)c([N+](=O)[O-])c1 (stereo unspecified)	A549 viability inconclusive, Nrf2 inh 23µM
COc1ccc(Nc2ncnc3c2cnn3-c2ccc(C)cc2)cc1Cl	none (no result: TCR act, Nrf2 inh)
COc1cccc(/C=C/C(=O)OCC(=O)Nc2cccc(S(=O)(=O)N3CCCCC3)c2)c1OC	ClpP mod 28µM, Nrf2 inh inconclusive
CN(c1ccccc1)S(=O)(=O)c1cccc(NC(=O)c2ccc3ncsc3c2)c1	Nrf2 inh 16µM, miR-21 reporter inconclusive (no result: ClpP mod)
Nc1nc(-c2ccc(S(=O)(=O)N3CCCCC3)cc2)cs1	Nrf2 inh inconclusive (no result: miR-21 reporter)
Cc1ccccc1-c1coc2cc(O)ccc2c1=O	ClpP mod 28µM, Nrf2 inh inconclusive
Oc1ccc(/C=N/Nc2nc(N3CCCCCC3)nc(N3CCCCCC3)n2)c(O)c1	Nrf2 inh 15µM, miR-21 reporter inconclusive (no result: ClpP mod)

From PubChem BioAssay
